Screens from PubChem BioAssay.
Lassa entry inh – qHTS for Inhibitors of binding or entry into cells for Lassa Virus | Lassa virus pseudotype entry inhibition, cell reporter | Potency, µM (doses to about 37.9 µM), inactives show at the top dose activity change, negative = inhibition, most hits filed as inhibitors | 1.2% of 300,000 active; calls by dose curve; tested in HEK293 cells; note: nearly all actives have a fitted effect of over 50% in size
AMA1 RON2 block – qHTS for Inhibitors of AMA1-RON; Towards Development of Antimalarial Drug Lead: Primary Screen. Plasmodium falciparum AMA1 (3D7) - RON2 peptide interaction. AlphaScreen AMA1-biotinylated RON2 peptide binding. Potency, µM (highest dose often 58.2 µM), inactives show at the highest dose activity change, negative = inhibition, hits mostly inhibitors. 0.2% of 360,000 active;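 note: 0% = vehicle wells and -100% = peptide control; nearly all actives have a fitted effect of over 45% in size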
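AMA1 (3D7) with his tag at 25 nM final met compounds first, then biotinylated RON2 peptide at 25 nM; detection used donor plus acceptor beads, 10 µg/mL apiece, read by AlphaScreen after 30 min at room temperature.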
MARV entry inh – qHTS for inhibitors of binding or entry into cells for Marburg Virus; Marburg virus pseudotyped entry inhibition, cell reporter; Potency, µM (series often up to 37.8 µM), for the others: top-dose activity change, negative = inhibition, most hits filed as inhibitors; 1.8% of 300,000 active; AID 540276, 2011; calls by dose curve; tested in HEK293 cells
AmpC detergent – qHTS Inhibitors of AmpC Beta-Lactamase (assay with detergent). P00811. AID 485294, 2010. Potency, µM (highest dose often 114 µM), for the others: top-dose activity change, negative = inhibition, most hits filed as inhibitors. AmpC hydrolysis of nitrocefin, absorbance 480 nm, 0.01% Triton. 0.041% of 370,000 active;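 note: 0% = no-compound wells and -100% = no-enzyme wells; nearly all actives have a fitted effect of over 25% in size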
Target sequence (P00811 whole entry, looked up): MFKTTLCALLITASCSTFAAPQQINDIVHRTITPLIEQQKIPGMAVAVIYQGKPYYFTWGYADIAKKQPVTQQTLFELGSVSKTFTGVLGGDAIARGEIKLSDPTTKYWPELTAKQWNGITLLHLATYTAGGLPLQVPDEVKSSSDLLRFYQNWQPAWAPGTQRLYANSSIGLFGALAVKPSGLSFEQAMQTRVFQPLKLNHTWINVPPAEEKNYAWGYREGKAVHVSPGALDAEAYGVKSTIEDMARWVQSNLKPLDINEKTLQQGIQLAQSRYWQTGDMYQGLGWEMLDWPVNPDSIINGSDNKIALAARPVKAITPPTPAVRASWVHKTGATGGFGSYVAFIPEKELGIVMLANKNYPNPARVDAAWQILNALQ
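20 mM phosphate pH 7.0 + 0.01% (detergent screen) or 0.0001% Triton X-100; 5.3 nM AmpC reagent; cpd preinc 15 min RT; nitrocefin (800 uM stock) to start; A480 q20 s × 4 min; Activity was normalised to no-enzyme and no-compound control wells.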
AmpC no deterg – qHTS Inhibitors of AmpC Beta-Lactamase (assay without detergent); AmpC nitrocefin hydrolysis, absorbance 480 nm, 0.0001% Triton; P00811; Potency, µM (titrated, usually from 57.1 µM), for the others: at the top dose activity change, negative = inhibition, most hits filed as inhibitors; 0.52% of 330,000 active;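 note: plate controls were no compound for no effect and no enzyme for full effect; nearly all actives have a fitted effect of over 20% in size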
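20 mM phosphate pH 7.0 + 0.01% (detergent screen) or 0.0001% Triton X-100; 5.3 nM AmpC reagent; cpd preinc 15 min RT; nitrocefin (800 uM stock) to start; A480 q20 s × 4 min; Activity was normalised to no-enzyme and no-compound control wells.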
Starred values were filed as active, the others as inactive; ? = inconclusive; . = not tested or not shown; [ ] = dose if it differs, or a comment. This is a sample that favours compounds with a hit; in the whole collection about 2.3% have one here. Unless noted, calls come from the whole dose curve; as a rule, active = well fitted curve in the direction sought with a large enough effect; inconclusive = small, poorly fitted or top-dose-only effect, or another doubt; inactive = no such curve, though single readings can be large; an effect the other way counts as inactive or inconclusive. Unless noted, % is set by controls: 0 for no effect and ±100 for the full control effect; potency is the fitted concentration of half-maximal effect.

SMILES	Lassa entry inh	AMA1 RON2 block	MARV entry inh	AmpC detergent	AmpC no deterg
COC(=O)C1=C(C)N=C2S[C@H](C)C(=O)N2[C@@H]1c1cccc(F)c1	.	.	-9.7%	.	.
COc1cc2[nH]c(=O)n(CCCC(=O)NCCc3ccccc3)c(=O)c2cc1OC	1.41µM*	11.7%	?	-9.0%	-6.6%
Cc1ccc2nc(-c3ccccc3)nn2c1	1.12µM*	0.7%	8.91µM*	.	.
Cc1ccc(S(=O)(=O)c2nc(S(=O)(=O)c3ccccc3)sc2NCCCOC(C)C)cc1	-32.6%[46.1 µM]	.	3.98µM*	-2.8%	.
COC(=O)C1=C2CCCO[C@H]2[C@@H]2[C@@H](C)[C@H](OC)c3ccccc3[C@@H]12	.	.	1.6%[14.2 µM]	.	.
O=C(NNC(=O)c1ccc(O)c(Cl)c1)c1cccc(S(=O)(=O)N2CCOCC2)c1	-19.7%	-9.2%	10µM*	7.6%	-15.0%
Brc1ccc(-c2cn3nc4c(nc3n2)CCCC4)cc1	?	29.6%	5.01µM*	3.7%	-17.8%
Cc1ccc(Nc2c(-c3ccc(N4CCOCC4)cc3)nc3ncccn23)c(C)c1	-3.4%[46.1 µM]	-19.6%	?	?	247.1%
Cc1ccc(C(=O)N2N=C(c3ccc(Br)cc3)CC2c2ccccc2O)cc1 (stereo not given)	12.6µM*	-6.7%	-29.5%	-11.3%	-50.7%
Cc1cc(C)c(Nc2cc(S(=O)(=O)O)c(N)c3c2C(=O)c2ccccc2C3=O)c(C)c1	-22.9%	28.2µM*	-21.1%	-11.2%	-3.4%
CC1CCC/C=C/C2CC(O)CC2C(O)/C=C/C(=O)O1 (stereo not given)	?	14.9%	0.398µM*	-5.7%	13.4%
Nc1ccc2nc(-c3ccc(Cl)cc3)[nH]c2c1	.	20.6%	.	-10.0%	-6.4%
CC12C=C(C=Cc3ccc(Br)cc3)C(C)(C1)[C@H](c1ccc(Br)cc1)CC2=O (stereo not given in full)	?	.	-26.3%[14.2 µM]	.	.
CNc1ccccc1C(C)(C)c1cc(-c2cccc(Br)c2)no1	?	-1.5%	?	2.0%	-39.6%
Cc1[nH]c2ccccc2c1C(=O)CSc1nc2cc(S(=O)(=O)N3CCCCC3)ccc2o1	?	?	7.3µM*	-6.0%	-30.0%
COC(=O)[C@H](c1ccccc1)N1CCCCCC1	.	.	10.2%[46.1 µM]	.	.
COc1ccc(C(=O)Nc2ccc3[nH]ccc3c2)cc1	1.41µM*	-12.9%	?	.	.
COc1ccc(C2CC(=O)Oc3c(C(CCN4CCOCC4)c4cc(OC)c(OC)c(OC)c4)c(OC)cc(OC)c32)cc1 (stereo not given)	.	-19.8%	.	5.2%	226.5%
O=C(CSc1n[nH]c(-c2ccc(S(=O)(=O)N3CCCCC3)cc2)n1)Nc1nccs1	-11.2%	-1.5%	-17.4%	?	14.1µM*
COc1ccc(O[C@H]2C=C[C@@H](c3ccccc3)O[C@H]2COC(=O)CCC(C)=NO[C@H](C)CN2CCCc3nc(C)c(C)cc32)cc1	.	.	-24.2%[14.2 µM]	.	.
COc1ccc(/C=N/Nc2ccc(C(=O)O)cc2)cc1Br	?	-12.5%	3.16µM*	3.6%	-42.6%
Cc1[nH]c2c(ccc3cccnc32)c1C	3.7%	?	0.0%[14.2 µM]	-2.0%	-13.5%
Cc1ccc(S(=O)(=O)c2cc3cc(Br)ccc3oc2=O)cc1	-25.6%	-14.1%	-6.9%	-2.0%	-15.1%
CCSc1nnc(NC(=O)CSc2sc3c(O)cc(=O)[nH]c3c2C#N)s1	16.7%	7.5%	9.6%	3.0%	?
CC(C)=CCCC(C)=CCON=C1C[C@@H](O)[C@@H](O)[C@@H]2[C@H]3C(=O)N(C[C@@H]4CCCO4)C(=O)[C@@H]3CC[C@@H]12	.	.	-5.0%[14.2 µM]	.	.
CCn1c(=S)sc2c(=O)n(CC(=O)Nc3ccc(Cl)cc3)c(C)nc21	-2.2%[46.1 µM]	-7.5%	?	-3.3%	7.08µM*
